Only some compounds are listed: those with a hit (about 6.8% of all), similar ones and a draw of the others.
Autofluor 339 = intrinsic fluorescence of library compounds, ex339/em460 – biochemical, MLSMR library, data from DPM-DC assay, artefact control, profiling panel | compound autofluorescence, ex339/em460 nm, NADH buffer; active compounds read high; 1 = no-compound wells, NADH background | fluorescence fold increase at 10 µM | 65,000 tested, 5.5% active | AID 709;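 active means at 10 µM, mean starting fluorescence two-fold or more over control wells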;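 further: signal is the first read of a kinetic run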
Abs 340nm = compounds absorbing at 340 nm; 65,000 tested, under 10 active; compound absorbance at 340 nm, fold over control; fold change at 10 µM;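 active means at 10 µM dose, initial 340 nm absorbance at least 2 fold that of control wells; inactive means change under 2 fold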;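 further: initial absorbance extrapolated from kinetic A340 decline of NADH oxidation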
DPM-DC inhibit = S. pneumoniae DPM-DC inhibition | purified DPM-DC, PK/LDH coupled NADH fluorescence | calls only at 10 µM | 65,000 tested, 0.49% active | AID 556;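 active means the 320 compounds with the highest percent inhibition in the single-dose primary screen, excluding strongly autofluorescent ones, cut at about 32% in these data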;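 further: kinetic rate of NADH fluorescence loss reporting ADP formed by the decarboxylase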
NADH enzymes = inhibitors of enzymes used to reach an NAD/NADH endpoint; 65,000 tested, 0.02% active; IC50, µM (titrated, usually from 10 µM), without a hit: at the highest dose inhibition; coupled PK/LDH NADH assays, four targets;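 active means single-dose screening hits from any of four coupled enzyme assays that gave an IC50 when retested across doses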;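 further: the DPM-DC format reads NADH fluorescence rather than 340 nm absorbance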
Spn PMK inh = S. pneumoniae PMK inhibition. 65,000 tested, 0.49% active. inhibition, % at 10 µM. AID 539. purified PMK, PK/LDH-coupled NADH absorbance 340 nm;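 active means top-ranked compounds by inhibition in the single 10 µM screen, taking a fixed number of the strongest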;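 further: 0% = full reaction with DMSO carrier and 100% = background rate without enzyme reaction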
Spn MK inh = blocks S. pneumoniae mevalonate kinase. purified MK, PK/LDH-coupled NADH absorbance 340 nm. inhibition, % at 10 µM. 65,000 tested, 0.48% active. AID 555;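 active means ranked among the strongest by inhibition in the single 10 µM screen, a fixed top-ranked set picked for dose follow-up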
Active calls of the source: *; i = inactive; · = not tested or not shown; + = active, no number.

SMILES | Autofluor 339 | Abs 340nm | DPM-DC inhibit | NADH enzymes | Spn PMK inh | Spn MK inh
CCOC(=O)N1CCN(Cc2nc3c(c(=O)[nH]c(=O)n3C)n2Cc2cc(C)ccc2C)CC1 | 1.1 | 0.97 | i | 3% | 2 | 2
CC(CCc1ccccc1)NCC(O)c1ccc(O)c(C(N)=O)c1 (centres undefined) | 2.5* | 1 | · | 2% | 0 | 6
CSc1nnc2c3c4c(sc3nc(-n3nc(C)cc3C)n12)COC(C)(C)C4 | 3* | 1.1 | i | 2% | 0 | 3
Cc1nn(C)c(C)c1NC(=O)CSc1nc(-c2ccccc2F)nc2c1cnn2-c1ccccc1 | 2.1* | 1 | i | 10% | 18 | 0
COc1ccc(CCNc2oc(-c3ccc(OC)c(OC)c3)nc2C#N)cc1 | 3.9* | 1.1 | · | 4% | 0 | 8
CN(C)CCNC(=O)Cn1nc(C(F)F)cc1C1CC1 | 1.1 | 1 | i | 3% | 5 | 5
Cc1oc2ccc(O)c(CN3CCOCC3)c2c1C(=O)c1ccc(Cl)cc1 | 1.1 | 1.1 | i | 8% | 13 | 10
OCCNc1ncnc2c1ncn2Cc1ccccc1 | 1.1 | 0.97 | i | 9% | 12 | 14
CCOc1ccc(/C(O)=C2/C(=O)C(=O)N(CCCn3ccnc3)C2c2cccs2)cc1Cl (centres undefined) | 1.1 | 1.1 | i | 10% | 11 | 7
COc1ccc(C(=O)N2CCc3cc(OC)c(OC)cc3C2)cc1OC | 1.1 | 1.1 | i | 3% | 6 | 4
COc1ccc(CCNc2oc(-c3ccccc3OC)nc2C#N)cc1 | 3* | 1 | · | 6% | 18 | 16
CN(C)c1ccc(C=NCCC2(O)CCOC(C)(C)C2)cc1 (centres undefined) | 1 | 1.1 | i | 4% | 5 | 7
Cc1n[nH]c(C)c1S(=O)(=O)N(CC(=O)Nc1ccc2c(c1)OCCO2)c1ccc(C(C)C)cc1 | 0.99 | 1 | i | 2% | 0 | 5
C/C(O)=c1/ccc2cccc3nc(C)nc1c23 | 3* | 1.1 | i | 13% | 14 | 0
Cc1ccc(OCCn2c(C)c(/C=N/n3cnnc3)c3ccccc32)cc1 | 0.98 | 1.1 | + | 15% | 0 | 9
Cc1nn(Cc2ccccc2)c2sc(C(=O)N3CCN(Cc4ccc5c(c4)OCO5)CC3)cc12 | 1.1 | 1 | i | 4% | 5 | 8
COc1ccc(-c2nc3ccccc3c(=O)n2CCN2CCOCC2)cc1 | 1.1 | 1 | i | 3% | 4 | 6
COc1ccc(N(C(=O)c2ccco2)S(=O)(=O)c2cc(OC)ccc2OC)cc1 | 1 | 0.99 | i | 2% | 0 | 11
CCSc1cc(C2C(C(=O)OC)=C(C)NC3=C2C(=O)CCC3)c(C)o1 (centres undefined) | 1.1 | 1 | i | 2% | 0 | 11
Oc1ccc(-c2nc3ccccn3c2NCc2ccc3c(c2)OCO3)cc1 | 3.7* | 1 | · | 12% | 17 | 6
COc1cc(CC(=O)Nc2ccc(S(=O)(=O)N(C)C)cc2)cc(OC)c1OC | 1.1 | 1 | i | 6% | 19 | 0
Cc1oc(-c2ccc(Cl)cc2)nc1CN1CCCC(C(=O)N2CCN(C(=O)c3ccco3)CC2)C1 (centres undefined) | 1.1 | 1 | i | 4% | 6 | 5
CCOc1ccccc1N(C(=O)c1snc(C(N)=O)c1N)C(C(=O)NCCC(C)C)c1ccco1 (centres undefined) | 1.8 | 1.1 | i | 8% | 11 | 14
COc1cc(NC(=O)c2cc3c(C)nc4ccccc4c3o2)cc(OC)c1OC | 1 | 1.1 | i | 10% | 18 | 10
COc1ccc(OC)c(-c2cc(C(=O)Nc3cc(C)on3)no2)c1 | 2.8* | 1 | i | 7% | 12 | 0
SMILES | Autofluor 339 | Abs 340nm | DPM-DC inhibit | NADH enzymes | Spn PMK inh | Spn MK inh
COc1ccc(-c2csc(NCc3ccco3)n2)cc1C | 1.1 | 1 | i | 6% | 7 | 12
COC(=O)C1=CNC=C(C(=O)OC)C1c1ccccc1Cl | 3.6* | 1 | · | 0% | 0 | 0
O=C(O)C1CCN(C(=O)COc2ccc3c4c(c(=O)oc3c2)CCC4)CC1 | 3.2* | 1.1 | i | 18% | 16 | 14
Cc1cc(OCC(=O)NCCO)cc(C)c1Cl | 1.1 | 0.99 | i | 4% | 26* | 6
NC(=O)C1(N2CCCCC2)CCN(C(=O)c2cccn3c(=O)c4cc(Cl)ccc4nc23)CC1 | 4.9* | 1.1 | · | 7% | 14 | 0
O=c1cc(CSc2nnnn2-c2ccccc2)[nH]c2[nH]n(-c3ccccc3)c(=O)c12 | 1 | 1.2 | i | 3% | 1 | 7
COc1cc2c(C#N)c(N3CCCCC3)nc(N)c2c(N)n1 | 5.1* | 1.1 | · | 5% | 9 | 1
CCNc1nc(NC(C)(C)C)nc(N(C#N)CC)n1 | 1 | 0.98 | i | 8% | 25* | 0
O=C1c2ccccc2NC(c2cnc3ccccc3n2)N1O (centres undefined) | 1.5 | 1.1 | i | 5% | 9 | 6
COc1ccc(C2C3=C(CC(C)(C)CC3=O)Nc3c2c(=O)[nH]c(=O)n3Cc2ccccc2)cc1 (centres undefined) | 1.4 | 1.1 | i | 6% | 12 | 6
CSc1cccc(-n2cc(-c3ccc4c(c3)OCO4)[nH]c2=O)c1 | 1.1 | 1.1 | i | 5% | 0 | 11
CCOC(=O)Nc1cc2c(C)cc(=O)oc2cc1C | 3.6* | 1 | i | 15% | 9 | 7
CCN(CC)C(=O)C1CCCN(Cc2ccccc2F)C1 (centres undefined) | 1.1 | 1.1 | i | 10% | 0 | 31
COc1ccc(Cn2c(CCC(=O)Nc3ccc(CC#N)cc3)nc3cccnc32)cc1 | 1.1 | 1.1 | i | 3% | 10 | 0
O=C(c1ccc(N2CCCCS2(=O)=O)cc1)N1CCN(c2ccc(N3CCOCC3)nn2)CC1 | 2.1* | 1 | · | 15% | 20 | 10
CC(=O)n1cc(Nc2ccccc2C(=O)O)c2ccccc21 | 2.2* | 1.1 | · | 3% | 2 | 3
CCCCC(CC)Cn1c2nc3ccccc3nc2c2c(=N)oc(C)nc21 (centres undefined) | 2.4* | 1.1 | · | 8% | 0 | 25
Cc1nnc(SCC(=O)NCc2ccc3c(c2)OCO3)[nH]c1=O | 1 | 0.98 | i | 6% | 12 | 7
O=C(Nc1ccc(-c2noc(-c3cccs3)n2)cc1)c1cccnc1 | 1.1 | 1 | i | 1% | 0 | 7
CCOC(=O)c1cc(C#N)c(NCc2ccccc2)nc1C | 1.7 | 1.1 | i | 2% | 5 | 0
COCCCn1c(CCC(=O)O)ccc1-c1cccs1 | 4* | 1.1 | · | 9% | 5 | 12
Cc1ccc(-c2c(C#N)c(N)nc3c2CCCCC3)o1 | 2* | 1.1 | i | 8% | 5 | 5
CCOCC(=O)Nc1cc(-c2cn3cccnc3n2)ccc1C | 5.3* | 1.1 | · | 7% | 14 | 0
CC(C)c1ccc2oc(-c3ccc(NC(=O)c4ncn[nH]4)cc3)nc2c1 | 3.6* | 1.1 | · | 8% | 4 | 12
Cc1nn(-c2ccccn2)c2c1-c1nc(N)ncc1CC2 | 3.6* | 1 | · | 4% | 7 | 0

Screens deposited in PubChem by SRMLSC.
